# Measured values as given in PubChem BioAssay AID624256 (NMMLSC, 2012).
# About 3,700 (1%) of roughly 360,000 compounds were called active. About 2% were inconclusive and are not listed.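 Rule for the calls: active = normalized GFP-positive differentiation at or above the plate's own cutoff, the solvent-only control mean plus 3 SD; inconclusive = no clear call, values can overlap the other calls; inactive = the rest.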 This excerpt belongs to a sample that is enriched for actives.
# Experiment: induction of myeloid progenitor differentiation, primary screen, cell-based, flow cytometry, MLPCN library (AID 624256);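 for GFP+ MAC1+ double positive: cells exposed to compound for four days before flow analysis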;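 for normalized GFP-positive differentiation: cells exposed to compound for four days before flow analysis; 0% = DMSO wells and 100% = fulvestrant positive control at 5 µM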
# Conditions: ER-HoxA9 myeloid progenitors, lysozyme-GFP differentiation, at 10 µM; GFP+ MAC1+ double positive: measured here: differentiation confirmed by MAC1 staining, stronger effect = higher value; normalized GFP-positive differentiation: stronger effect = higher value
Structure (SMILES),GFP+ MAC1+ double positive,outcome,normalized GFP-positive differentiation
CN(C)c1cccc(NC(=O)c2ccc(-c3ccc(F)c(F)c3)c3ccoc23)c1,1.3%,inactive,
O=C1C(Sc2cccc(F)c2)=C[C@@]2(O)CC[C@@H](O)[C@]1(Sc1cccc(F)c1)[C@H]2O,2%,inactive,
COC(=O)C1C(=O)c2c([nH]c(C(=O)OCCSC)c2C)CC1C (stereo not drawn),3.1%,inactive,
Cc1ccc(Cc2c(-c3ccco3)nc3ccc(Cl)cn23)cc1,0.7%,inactive,
CC1(C)OC(=O)C2=C(C[C@@H](C3CCCCC3)O[C@@H]2c2ccc(Cl)cc2)O1,0.8%,inactive,
CC1(C(=O)NS(=O)(=O)c2ccccc2)CCN1C(=O)C1CCCCC1 (stereo not drawn),1.3%,inactive,
CCOc1ccc(C(=O)Nc2ccc(S(=O)(=O)NCC3CCCO3)cc2)cc1OCC (stereo not drawn),2.1%,,18.3% (active)
OC[C@@H]1CN(Cc2cccs2)C[C@H](n2cnc3c(Nc4ccccc4)ncnc32)O1,1.1%,inactive,
CCOC(=O)C1=CCC(c2ccc(F)cc2)N(S(=O)(=O)c2ccc(C)cc2)C1 (stereo not drawn),0.9%,inactive,
O=C1NC(O)CCN1C1CC(O)C(CO)O1 (stereo not drawn),1.3%,inactive,
C=CCn1c2c(c3ccccc31)CCC2,1.4%,inactive,
Cc1[nH]c2ccccc2c1C(=O)c1cc([C@H](NC(=O)OC(C)(C)C)C(C)C)sc1N,1%,inactive,
CC1(C(=O)NS(=O)(=O)Cc2cccc(Cl)c2)CCN1C(=O)Cc1ccc(Cl)cc1Cl (stereo not drawn),0.5%,inactive,
O=[N+]([O-])c1ccccc1Nc1ccc(O)cc1,0.4%,inactive,
CCOc1ccc(-n2c(SCC(=O)Nc3cc(C(=O)O)ccc3Cl)nc3ccccc3c2=O)cc1,1.1%,inactive,
CCOC(=O)C1CCCN(C(=O)c2cccc3ccccc23)CC1 (stereo not drawn),1.7%,inactive,
CCCCn1c(N)c(N(CCOC)C(=O)c2cccc(S(=O)(=O)N(C)c3ccccc3)c2)c(=O)[nH]c1=O,1.3%,,16.7% (active)
CCOc1ccc(C2C(C#N)=C(N)N(N(C)C)C3=C2C(=O)CCC3)cc1 (stereo not drawn),0.6%,inactive,
O[C@H]1CN(Cc2cccs2)[C@@H](c2ccc(Cl)cc2)C[C@@H]1n1cc(C2CC2)nn1,1.3%,,3.49% (inactive)
Cc1cc(Cl)ccc1-c1nc(NCCN(C)C)nc2ccsc12,1.3%,inactive,
COc1cccc(-c2nn(-c3ccccc3)cc2/C=C(\C#N)C(=O)NCCCn2ccnc2)c1,0.5%,,58.2% (active)
COc1ccc2c(c1)c1ncn(Cc3ccccn3)c(=O)c1n2C,0.7%,inactive,

Structure (SMILES),GFP+ MAC1+ double positive,outcome,normalized GFP-positive differentiation
COC(=O)C1=CN(c2c(C)cc(C)cc2C)C(N)=C(C#N)C1c1cccc(F)c1 (stereo not drawn),1.5%,inactive,
CNC(=S)NNC(=O)c1oc2nc(-c3ccccc3)cc(-c3ccco3)c2c1N,2.3%,inactive,
C=CCNc1nc(N)c([N+](=O)[O-])c(NC2CCCCC2)n1,1%,inactive,
CC(NC(=O)COC(=O)c1ccc(Cl)cc1O)c1ccc(F)cc1 (stereo not drawn),6.2%,,140% (active)
C[C@]12c3[nH]c4ccc(Cl)cc4c3CCN1C(=O)[C@@H](CC(=O)NCCCn1ccnc1)C[C@@H]2C(=O)N1CCOCC1,0.6%,inactive,
CO/N=C/CC(=O)c1ccc(OC)cc1,0.8%,inactive,
CC1CCCCC1NC(=O)COC(=O)Cc1ccc(Cl)cc1 (stereo not drawn),1.4%,inactive,
CC1=C(C(N)=O)C(c2ccc3c(c2)OCO3)n2nc(-c3cccc(C)c3)nc2N1 (stereo not drawn),2%,,8.9% (active)
CC1(C(=O)NCc2ccccc2)CSCC(=O)N1CCCn1ccnc1 (stereo not drawn),4.4%,inactive,
CC1(C(=O)NS(=O)(=O)c2cccc(F)c2)CCN1C(=O)Cc1ccc(Cl)cc1Cl (stereo not drawn),0.9%,inactive,
COCCNC(=O)C1C(=O)Nc2ccccc2C(=O)N1c1ccc2c(c1)OCCO2 (stereo not drawn),3.1%,inactive,
O=C(O)c1ccccc1-c1cccc2nncn12,0.5%,inactive,
CCc1nc2c(OCC(N)=O)cccn2c1N(C)C(=O)c1ccc(OC)cc1,1.1%,inactive,
CN1CCN(c2ccc3c(c2)OC[C@H](Cc2ccccc2)NS3(=O)=O)CC1,1%,inactive,
CCCCc1nc2ccc(F)cc2cc1C,0.5%,inactive,
COc1cccc2sc3cc(NCC[C@@H]4CCCN4C)ccc3c(=O)c12,1.3%,inactive,
CCc1c(-c2ccc(F)cc2)ncn1Cc1cccc(-c2ccccc2)c1,3.4%,inactive,
CCN(CC)c1ccc2cc(C(=O)O)c(=O)oc2c1,2.8%,,30.9% (active)
COc1cc(-c2noc(C3CCCN(S(=O)(=O)c4cccc(Cl)c4)C3)n2)cc(OC)c1OC (stereo not drawn),16.1%,,28.5% (active)
Cc1cccc(-c2cnc(C(O)c3ccc4ccccc4c3)[nH]2)c1 (stereo not drawn),0.2%,inactive,
CCS(=O)(=O)c1ccc(-c2cccc(NC(=O)c3ccc(Br)o3)c2)nn1,1.2%,,11.8% (active)
N#CC1=C(N)Oc2cc(N)ccc2C1c1ccccc1 (stereo not drawn),0.2%,inactive,
